NPR1 activator = GC-A (human) enzyme activation. HEK293 GC-A cells, cGMP TR-FRET, EC30 ANP; 0% at EC30 ANP, 100% saturating ANP. activation, % at 10 µM. hit rate 0.14% among 370,000; in the data active means activation above about 40%
GC-B act = GC-B (human) receptor activation. HEK293-GC-B cells, CNP EC30, cGMP TR-FRET; 0% at EC30 CNP, 100% saturating CNP. AID 1920062. P20594. activation, % at 10 µM. hit rate 0.11% among 370,000;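 active means activation at 10 µM reaching about 35% in either raw or pattern-adjusted values, limit read from the data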
Target sequence (P20594 whole entry, looked up): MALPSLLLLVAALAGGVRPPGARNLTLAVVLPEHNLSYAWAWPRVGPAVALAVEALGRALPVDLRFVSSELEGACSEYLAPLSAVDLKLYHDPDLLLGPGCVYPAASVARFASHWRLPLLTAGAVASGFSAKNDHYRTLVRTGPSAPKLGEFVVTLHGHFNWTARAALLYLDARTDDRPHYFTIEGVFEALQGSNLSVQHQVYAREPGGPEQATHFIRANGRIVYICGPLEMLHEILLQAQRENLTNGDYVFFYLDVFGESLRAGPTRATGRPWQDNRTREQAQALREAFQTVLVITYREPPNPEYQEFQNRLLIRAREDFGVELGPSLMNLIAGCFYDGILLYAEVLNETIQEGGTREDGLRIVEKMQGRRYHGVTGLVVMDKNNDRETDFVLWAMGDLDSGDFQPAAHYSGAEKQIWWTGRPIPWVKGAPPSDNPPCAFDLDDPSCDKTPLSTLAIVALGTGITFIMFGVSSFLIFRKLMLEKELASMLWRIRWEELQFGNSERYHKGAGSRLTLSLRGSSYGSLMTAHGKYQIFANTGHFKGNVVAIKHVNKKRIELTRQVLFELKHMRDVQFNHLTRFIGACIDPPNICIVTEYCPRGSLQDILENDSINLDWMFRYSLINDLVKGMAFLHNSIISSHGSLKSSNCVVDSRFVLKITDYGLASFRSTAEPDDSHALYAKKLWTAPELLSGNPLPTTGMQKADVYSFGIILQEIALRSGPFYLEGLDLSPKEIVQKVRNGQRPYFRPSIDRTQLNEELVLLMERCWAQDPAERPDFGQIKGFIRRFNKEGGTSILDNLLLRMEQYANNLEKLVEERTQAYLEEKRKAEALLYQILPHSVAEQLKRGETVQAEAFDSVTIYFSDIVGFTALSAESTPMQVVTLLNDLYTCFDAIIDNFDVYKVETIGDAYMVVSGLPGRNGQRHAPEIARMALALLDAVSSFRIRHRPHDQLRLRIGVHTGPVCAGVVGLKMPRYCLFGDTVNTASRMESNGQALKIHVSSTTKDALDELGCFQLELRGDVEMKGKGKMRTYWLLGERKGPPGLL
Exocytosis inh = lytic granule exocytosis inhibition. TALL-104 LAMP-1 surface exposure, flow cytometry; cells stimulated with thapsigargin and PMA. inhibition, % at 10 µM. hit rate 0.66% among 360,000. AID 651702;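 active means inhibition above about 55%, limit read from the data; inconclusive means no clear call, values can overlap the other calls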
Myeloid diff 2 = promotes myeloid progenitor differentiation | hit rate 1% among 360,000 | calls only at 10 µM | ER-HoxA9 myeloid progenitors, lysozyme-GFP differentiation, flow cytometry;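 active means normalized GFP-positive differentiation at or above the plate's own cutoff, the solvent-only control mean plus 3 SD; inconclusive means no clear call, values can overlap the other calls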;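 further: cells exposed to compound for four days before flow analysis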
* marks the source's active call; other numbers are inactive results; i = inactive; ? = inconclusive; . = not tested or not shown; + = active, no number. This is a sample that favours compounds with a hit; in the whole collection about 1.8% have one here.

SMILES	NPR1 activator	GC-B act	Exocytosis inh	Myeloid diff 2
O=C(CCCc1c[nH]c2ccccc12)NCc1ccccc1C(F)(F)F	-3.0	7.3	14.0	i
O=C(C1CCCO1)N1CCN(C2=Nc3ccccc3Sc3ccccc32)CC1 (centres undefined)	-3.8	-6.8	.	.
O=C(COc1ccccc1)NC1CCCN(Cc2ccccc2F)C1 (centres undefined)	0.1	-2.4	-1.8	i
CN(C)c1ccc(C=c2c3ccccc3n3c2cc(-c2ccc(Cl)cc2)[n+]3C)cc1	-11.7	-3.4	35.3	?
O=C(CNCC1CCCO1)NCc1ccco1 (centres undefined)	-1.3	3.4	3.8	+
Cc1ccc(CON=C2CCN(c3ncc(C(F)(F)F)cc3Cl)CC2)cc1	3.3	3.2	2.5	+
COc1cccc(-c2cnc3c(NC(C)=O)cc(-c4ccc(C(=O)N5CCOCC5)cc4)cn23)c1	4.1	3.8	-7.9	i
CCOC(=O)C1=C(Cc2ccc(Cl)cc2)C(=O)c2ccccc2C1=O	.	.	93.2*	i
CCN(CC)c1ccc(-c2nn3c(-c4ccc(C(C)(C)C)cc4)nnc3s2)cc1	1.3	-1.9	.	.
Cc1cc(OCc2nnc(SCC(=O)OC3CCCCC3)o2)ccc1Cl	66.2*	7.1	0.8	i
CN(C)c1ccc(CNC(=O)C2(C)Cc3c(-c4cccc(C(F)(F)F)c4)ccnc3O2)cc1 (centres undefined)	-4.6	-5.0	20.6	i
NC(Cc1ccc(Cl)cc1)c1csc(Nc2cc(NCCCO)ncn2)n1 (centres undefined)	-16.4	-8.1	-0.9	i
CC(COc1ccc(CC#N)cc1)CN1CCC(C(O)(c2ccccc2)c2ccccc2)CC1 (centres undefined)	-10.8	-9.2	.	.
COC(=O)[C@]12C=CCN1[C@H](c1ccc(OC)c(OC)c1)c1c(c3ccccc3n1S(=O)(=O)c1ccc(C)cc1)C2	0.4	-4.7	.	.
Cc1ccc2c(CC(=O)NCc3ccco3)coc2c1C	0.9	-4.2	3.8	+
COc1ccc(S(=O)(=O)c2c(N)n(Cc3ccco3)c3nc4ccccc4nc23)cc1	9.3	-4.5	1.0	+
COc1cccc(NC(=O)CN2C(=O)NC(C)(c3ccc(C)cc3)C2=O)c1 (centres undefined)	4.7	-1.4	-0.9	i
CCO[C@@H]1OC(C(=O)N2CCOCC2)=C[C@H](C2CCCCC2)[C@H]1CCCO	-2.7	1.5	11.0	+
Cn1c(=O)c2[nH]c(CCc3ccncc3)nc2n(C)c1=O	2.1	0.0	14.3	i
Cc1cccc(N2CCN(C(=O)c3cc(S(=O)(=O)N(C)C)ccc3Cl)CC2)c1C	-3.7	-3.2	.	.
COc1ccc(-c2nn(-c3ccccc3)cc2N)cc1	3.2	-2.2	0.1	+
CCCCCCCN1CCC(=O)N([C@H](CO)Cc2ccccc2)CC1	1.7	3.9	3.6	i
Cc1ccc(S(=O)(=O)N2[C@@H](c3ccc(Cl)cc3)C(C(=O)O)=C[C@H]2CC2CCCC2)cc1	-3.7	0.5	0.6	+
Cc1ccsc1CN(C)CC(=O)NCC(=O)Nc1ccc(F)cc1	3.0	-2.5	10.2	i
O=C(Oc1ccccc1/C=C\C(=O)c1cc2ccccc2o1)c1cccc(F)c1	1.1	-7.6	55.4	?
SMILES	NPR1 activator	GC-B act	Exocytosis inh	Myeloid diff 2
CC(C)NC(=O)C1C(c2ccc(C(F)(F)F)cc2)=Nc2ccccc2N1C(=O)c1cccc2ccccc12 (centres undefined)	-0.4	-1.3	13.9	i
N#CCSc1ccccc1NC(=O)CN1C(=O)C2CC=CCC2C1=O (centres undefined)	2.0	-0.3	0.1	+
COc1cc(/C=N/Nc2nncc3ccccc23)cc(OC)c1OC	-2.0	1.0	-9.8	+
COc1cc(-c2cnc3c(NC=O)cc(-c4ccccc4)cn23)cc(OC)c1OC	2.8	-1.4	9.0	i
Cc1ccc(NC(=S)N/N=C2\CCCCC2C)cc1 (centres undefined)	-1.8	2.2	-9.7	+
Cc1occc1C(=O)NCCCCc1ccccc1	2.1	0.7	2.1	i
NC(=S)N/N=C1\CCSc2ccc(Cl)cc21	15.8	6.8	73.2*	i
N#C/C(=C\c1ccccc1)C(=O)NC1CC1	1.2	2.5	-2.6	i
COC(=O)[C@@]1(Sc2ccc(C)cc2)CC(=O)N(C(=O)/C=C/c2ccccc2)[C@@H]1c1ccccc1	0.7	7.2	-1.4	i
C/C(=N\NC(N)=S)C1=CCC2C3CC[C@H]4CC(O)CC[C@]4(C)C3CC[C@]12C (some centres undefined)	-5.8	-2.3	55.6*	?
CC(C)c1ccc(C(=O)Nc2ccc(N3CCOCC3)cc2)cc1	-0.4	-1.9	1.4	+
CN1CCC[C@H]1CCNc1ccc2c(=O)c3ccccc3n(C)c2c1	2.3	-4.5	-2.1	+
